In PubChem BioAssay one finds composite z-score, z-score and composite Z-score data, which are given here for 5 molecules.

Assay [1] deals with Human papillomavirus type 1a protein E7 (residues 44-93). As to the kind of experiment: small molecules binding HPV E7 44-93 – biochemical, small-molecule microarray, residues 44-93, 635 nm fluorescence, primary screen (AID 1108).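 Note: E7 fragment applied at 1 µg/mL in TBST for 1 h at 4 C; score combines spot fluorescence with its signal to noise ratio.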 The following applies: fluorescence 635 nm, higher = more signal.
Assay [2] in a line: hepatitis C replication reporter changes, two-sided – Huh7 cells, luciferase reporter, HCV replication inhibitor project, primary screen (AID 1109).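 Note: huh7 hepatoma cells harbouring a luciferase neomycin HCV replicon reporter; luciferase luminescence as measure of HCV replicon replication; test concentration not given here.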 The following applies: Huh7 HCV replicon luciferase reporter, 48 h; higher = more signal.
For assay [3], the target named is Left-right determination factor 2 (Homo sapiens) (UniProt O00292). As to the kind of experiment: small molecules binding LEFTY2 protein – biochemical, small-molecule microarray, 635 nm fluorescence scan, primary screen (AID 1110). The following applies: higher = more signal.
Assay [4] addresses Calmodulin-1 (Homo sapiens) (UniProt P0DP23). As to the kind of experiment: small molecules binding calmodulin-1 with EGTA – biochemical, small-molecule microarray, Cy5-labelled CALM1, profiling panel (AID 1111).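 Note: labelled calmodulin applied in Tris saline Tween buffer holding calcium plus EGTA and DTT.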 Particulars: Cy5-CALM1 binding fluorescence, higher = more signal.
Assay [5] has the same target. As to the kind of experiment: small molecules binding Ca-loaded calmodulin-1 – biochemical, small-molecule microarray, Cy5-labelled CALM1, plus calcium, artefact control for SMM control-protein annotation, profiling panel (AID 1112).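 Note: score merges spot fluorescence with signal to noise from triplicate slides.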 The following applies: Cy5-CALM1 binding fluorescence, higher = more signal.
The nature of assay [6]: probe aWnt5a binding to arrayed compounds – biochemical, biotinylated probe, 635/667 nm fluorescence, primary screen (AID 1113).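 Note: score merges 667 nm fluorescence intensity with signal-to-noise per printed feature.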 Particulars: small-molecule microarray, higher = more signal.
Assay [7] can be described thus: probe aShh binding to arrayed compounds – biochemical, biotinylated probe, 635/667 nm fluorescence, primary screen (AID 1114).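 Note: probe is biotin-labelled aShh protein from a stem cell growth factor screen; measures binding of labelled protein to compounds printed on the slide; score merges feature fluorescence at 667 nm with signal-to-noise.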 The following applies: small-molecule microarray, higher = more signal.
Assay [8] in a line: probe aNog binding to arrayed compounds – biochemical, biotinylated probe, 635/667 nm fluorescence, primary screen (AID 1115).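 Note: probe is biotinylated aNog protein used at 0.15 µg/mL for 1 h at 4 C; z-score combines 667 nm fluorescence of each spot with its signal to noise.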 The following applies: small-molecule microarray, higher = more signal.
Assay [9] addresses Torsin-1A-interacting protein 1 (Homo sapiens) (UniProt Q5JTV8). As to the kind of experiment: compound microarray binding of lysate hLAP1 – cell lysate, small-molecule microarray, COS7 lysate, 635/667 nm fluorescence, primary screen (AID 1116). The following applies: 635 nm fluorescence, higher = more signal.
Assay [10] deals with Alpha-bungarotoxin (Bungarus multicinctus) (UniProt P60615). As to the kind of experiment: compounds binding labelled alpha-BTX control protein – biochemical, small-molecule microarray, Alexa647 label, 635/667 nm fluorescence, artefact control for SMM control protein annotation, profiling panel (AID 1117). The following applies: alpha-BTX-A647 binding fluorescence, higher = more signal.

The next assay concerns the target Albumin (Bos taurus) (UniProt P02769). As to the kind of experiment: compounds binding labelled BSA control protein – biochemical, small-molecule microarray, Alexa647 label, 635/667 nm fluorescence, artefact control for SMM control protein annotation, profiling panel (AID 1118).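 Note: score merges 667 nm emission intensity and signal-to-noise per printed compound spot.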 Particulars: BSA-A647 binding, fluorescence 635 nm, higher = more signal.
Assay [11] in a line: probe aXIP binding to arrayed compounds – biochemical, NeuroSMM set, 635/667 nm fluorescence, primary screen (AID 1119).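 Note: probe is the protein aXip251-270 applied at 1 µg/mL to compound-printed slides; binding of probe to printed compounds measured as 667 nm fluorescence plus signal to noise.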 The following applies: small-molecule microarray, higher = more signal, called active from +8 up or from −8 down.
Assay [12] in a line: probe aNOTCH3 binding on compound microarray – biochemical, small-molecule microarray, 635/667 nm fluorescence, primary screen (AID 1120).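 Note: probe is a biotin-tagged antibody raised against NOTCH3 rather than NOTCH3 protein; score merges spot fluorescence near 667 nm with spot signal to noise.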 Particulars: higher = more signal.
Assay [13] is described as follows: probe aNOTCH2 binding on compound microarray – biochemical, small-molecule microarray, 635/667 nm fluorescence, primary screen (AID 1121).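 Note: score merges feature fluorescence read at 667 nm with its signal to noise.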 Particulars: higher = more signal.
Assay [14] deals with Carbonic anhydrase 2 (Homo sapiens) (UniProt P00918). As to the kind of experiment: compounds binding carbonic anhydrase 2 – biochemical, small-molecule microarray, Alexa647-labelled CAII, profiling panel (AID 1122). The following applies: CAII-A647 binding fluorescence, higher = more signal.
A short description of assay [15]: COS7 lysate on small-molecule microarray, probe aHis, 635 nm (AID 1123).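 Note: z-score combines 667nm fluorescence intensity with signal-to-noise per printed compound spot.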 Particulars: COS7 cell lysate, fluorescence, higher = more signal.
Assay [16] is described as follows: probe aLAP1 signal on lysate-treated microarray – cell lysate, small-molecule microarray, COS7 lysate, primary screen (AID 1124).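 Note: lysate comes from COS7 cells expressing LAP1 and is applied at 0.3 µg/mL; score merges spot fluorescence near 667 nm with signal-to-noise over triplicate slides.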 The following applies: probe aLAP1, fluorescence, higher = more signal.
Another assay relates to Sam68 (KHDRBS1). As to the kind of experiment: compounds binding KHDRBS1 protein – biochemical, small-molecule microarray, 635 nm fluorescence, primary screen (AID 1125).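 Note: score merges 667 nm channel intensity with signal to noise over triplicate slides.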 Particulars: higher = more signal.
Assay [17] has as its system Chordin-like protein 2 (CHRDL2). As to the kind of experiment: compounds binding chordin-like 2 – biochemical, small-molecule microarray, 635 nm fluorescence, primary screen (AID 1126).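 Note: printed compound slides probed with Chrdl2 protein at 4 µg/mL for 1 h at 4 C; score merges 667 nm emission intensity with signal to noise over three replicate slides.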 The following applies: fluorescence 635 nm, higher = more signal.
For assay [18], the target named is Concanavalin-A (Canavalia ensiformis) (UniProt P02866). As to the kind of experiment: compounds binding concanavalin A lectin – biochemical, small-molecule microarray, Alexa647 label, 635 nm, artefact control for SMM control protein annotation, primary screen (AID 1127).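 Note: z combines 667 nm emission intensity with signal-to-noise across three replicate slides.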 Particulars: ConA-A647 binding fluorescence, higher = more signal.

Activity calls are given as the source filed them.

Chain of Torsin-1A-interacting protein 1 (Homo sapiens) (Q5JTV8 whole entry, looked up): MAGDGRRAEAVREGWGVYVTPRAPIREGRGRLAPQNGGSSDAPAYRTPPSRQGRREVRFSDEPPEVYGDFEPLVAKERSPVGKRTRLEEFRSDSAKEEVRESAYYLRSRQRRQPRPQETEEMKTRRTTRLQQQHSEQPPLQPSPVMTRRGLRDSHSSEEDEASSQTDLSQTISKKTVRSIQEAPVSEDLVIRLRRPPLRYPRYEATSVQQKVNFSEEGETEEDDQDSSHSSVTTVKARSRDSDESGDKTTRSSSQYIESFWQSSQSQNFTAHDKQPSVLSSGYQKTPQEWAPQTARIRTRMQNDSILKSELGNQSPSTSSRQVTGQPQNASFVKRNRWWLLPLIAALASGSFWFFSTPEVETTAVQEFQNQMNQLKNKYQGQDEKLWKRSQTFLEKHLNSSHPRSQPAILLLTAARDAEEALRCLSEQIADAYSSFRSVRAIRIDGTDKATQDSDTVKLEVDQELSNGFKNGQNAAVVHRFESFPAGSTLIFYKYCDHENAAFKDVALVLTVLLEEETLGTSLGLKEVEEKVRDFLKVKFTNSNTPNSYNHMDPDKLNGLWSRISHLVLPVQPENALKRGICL
Chain of Concanavalin-A (Canavalia ensiformis) (P02866 whole entry, looked up): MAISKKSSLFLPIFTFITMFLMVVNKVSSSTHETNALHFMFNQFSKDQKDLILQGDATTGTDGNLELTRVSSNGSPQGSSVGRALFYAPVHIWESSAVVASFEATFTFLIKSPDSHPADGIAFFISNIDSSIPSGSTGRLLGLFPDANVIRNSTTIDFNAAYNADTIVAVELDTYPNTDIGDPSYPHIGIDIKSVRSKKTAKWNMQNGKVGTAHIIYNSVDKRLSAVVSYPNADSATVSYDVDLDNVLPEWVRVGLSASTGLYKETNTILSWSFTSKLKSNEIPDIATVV
Chain of Left-right determination factor 2 (Homo sapiens) (O00292 whole entry, looked up): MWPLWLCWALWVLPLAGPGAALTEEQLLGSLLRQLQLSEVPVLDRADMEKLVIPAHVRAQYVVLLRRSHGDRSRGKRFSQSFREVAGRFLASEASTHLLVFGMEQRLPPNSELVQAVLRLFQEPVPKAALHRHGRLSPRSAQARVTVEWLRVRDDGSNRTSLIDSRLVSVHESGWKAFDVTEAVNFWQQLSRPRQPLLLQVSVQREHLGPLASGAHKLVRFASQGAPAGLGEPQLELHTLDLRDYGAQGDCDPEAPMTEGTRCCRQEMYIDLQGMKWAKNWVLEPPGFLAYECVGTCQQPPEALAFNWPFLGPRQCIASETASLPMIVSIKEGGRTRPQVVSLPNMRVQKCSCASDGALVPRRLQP
Chain of Alpha-bungarotoxin (Bungarus multicinctus) (P60615 whole entry, looked up): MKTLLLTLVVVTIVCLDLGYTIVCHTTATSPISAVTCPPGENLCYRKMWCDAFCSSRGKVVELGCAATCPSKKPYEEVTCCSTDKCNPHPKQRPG
Chain of Albumin (Bos taurus) (P02769 whole entry, looked up): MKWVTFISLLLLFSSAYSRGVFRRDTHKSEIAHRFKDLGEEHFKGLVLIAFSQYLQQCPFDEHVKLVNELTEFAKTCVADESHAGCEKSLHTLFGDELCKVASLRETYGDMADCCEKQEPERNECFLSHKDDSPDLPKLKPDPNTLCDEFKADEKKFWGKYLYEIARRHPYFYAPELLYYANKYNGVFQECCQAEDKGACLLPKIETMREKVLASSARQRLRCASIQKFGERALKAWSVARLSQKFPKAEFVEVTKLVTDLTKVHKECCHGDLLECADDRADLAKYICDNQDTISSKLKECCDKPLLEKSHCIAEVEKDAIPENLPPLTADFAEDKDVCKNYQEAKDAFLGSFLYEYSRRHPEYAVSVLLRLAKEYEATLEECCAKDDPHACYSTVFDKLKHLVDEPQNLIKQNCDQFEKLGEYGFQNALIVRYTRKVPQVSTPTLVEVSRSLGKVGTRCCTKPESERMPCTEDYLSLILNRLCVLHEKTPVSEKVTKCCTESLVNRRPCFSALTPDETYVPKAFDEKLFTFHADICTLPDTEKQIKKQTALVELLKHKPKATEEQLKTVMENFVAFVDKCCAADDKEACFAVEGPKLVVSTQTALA

As for `CC(C)CNC(=O)[C@@]1(C)c2ccccc2C(=O)N(Cc2cc(F)cc(C(F)(F)F)c2)[C@H]1c1ccc(CO)cc1`, the composite z-score in [1] was 1.35; in assay [3], 0.0867; in assay [4], 0.0765; in [5], 0.0987; in [6] it was -0.17; in assay [7] it was 0.0639. Also, the composite z-score in [8] was 0.341; in [9], 1.98; in assay [10], 0.884; in the assay with Albumin (Bos taurus), 0.621; in assay [12], -0.0044; in assay [13], -0.046. For the same molecule, the composite z-score in assay [14] was 0.284; in [15], 1.2; in assay [16] it was 0.615; in the assay on Sam68 (KHDRBS1), 1.17; in [17], 0.443; in assay [18] it was 0.771. Besides, the z-score in assay [2] was -0.732. Further, the composite Z-score in assay [11] is -0.17 (inactive).

For the molecule `COC(=O)C(CC#Cc1ccc2c(c1)[C@]1(C(=O)N2)[C@H](c2ccc(O)cc2)N2[C@H](c3ccccc3)[C@H](c3ccccc3)OC(=O)[C@H]2[C@@H]1C(=O)N1CCc2cc(OC)c(OC)cc2C1)C(=O)OC`, the composite z-score is 0.85 in assay [1]; 0.737 in [3]; 0.267 in assay [4]; -0.521 in assay [5]; 0.324 in assay [6]; 0.383 in [7]. Moreover, the composite z-score in assay [8] is -0.23; in assay [9], 1.25; in [10], 1.55; with Albumin (Bos taurus), -0.1; in assay [12] it was 0.0032; in assay [13], -0.125. Moreover, the composite z-score was found to be 0.366 in assay [14]; 1.72 in assay [15]; 1.05 in assay [16]; 1.32 in the assay with Sam68 (KHDRBS1); 0.64 in assay [17]; 1.12 in assay [18]. The same molecule yielded a z-score in [2] of -0.163. The composite Z-score in assay [11] was 0.33 (inactive).

As to `O=C1C2C=CC(C(O)c3cccs3)N(Nc3ccccc3)C2C(=O)N1c1ccccc1` (stereo not given), the composite z-score in assay [1] was 0.407; in assay [3], 0.253; in assay [4], 0.297; in assay [5] it was -0.971; in [6] it was 0.0135; in assay [7] it was 0.0469. For the same molecule, the composite z-score was 0.371 in assay [8]; 0.403 in assay [9]; 0.38 in assay [10]; 0.21 with Albumin (Bos taurus); 0.0864 in assay [12]; -0.0731 in [13]. For the same molecule, the composite z-score in assay [14] was 0.787; in assay [15], -0.0142; in [16], -0.646; with Sam68 (KHDRBS1) it was -0.0232; in [17] it was 0.568; in assay [18] it was 0.0148. Besides, in assay [2], the z-score is -1.09. Further, the composite Z-score in assay [11] is 0.353 (inactive).

For the molecule `CC1(C)OC[C@@]23C=C(Br)[C@@H](C[C@H]12)[C@@]1(CO1)C3=O`, the composite z-score was 0.223 in [1]; 0.841 in assay [3]; 0.0619 in assay [4]; -0.866 in [5]; 0.0937 in assay [6]; -0.0769 in [7]. In addition, the composite z-score in assay [8] is -0.132; in assay [9], 0.0611; in assay [10], 0.179; in the assay with Albumin (Bos taurus) it was -0.172; in assay [12] it was 0.0824; in assay [13], -0.189. Moreover, the composite z-score was -0.0169 in [14]; -0.0842 in assay [15]; -0.0515 in assay [16]; 0.107 with Sam68 (KHDRBS1); 0.467 in assay [17]; 0.262 in [18]. In assay [2], the z-score is -1.33. Besides, in [11], the composite Z-score was 0.0315 (inactive).

As for `COC(=O)[C@H](Cc1ccc(O)cc1)N1CC2=CCCC=C[C@@H]2[C@H]1[C@H](O)Cc1ccccc1`, the composite z-score was -0.615 in assay [1]; 0.45 in [3]; -0.197 in [4]; -0.757 in [5]; -0.157 in [6]; -0.138 in [7]. Also, the composite z-score is -0.292 in assay [8]; 0.0548 in [9]; 0.0212 in [10]; 0.293 in the assay with Albumin (Bos taurus); -0.0319 in assay [12]; -0.0772 in assay [13]. The composite z-score was 0.669 in assay [14]; 0.16 in [15]; -0.0126 in assay [16]; -0.163 with Sam68 (KHDRBS1); 0.706 in [17]; 0.295 in assay [18]. In assay [2], this molecule came in with a z-score of -0.798. The composite Z-score in assay [11] is -0.223 (inactive).
